Source: PubChem (several laboratories)
BoNT-F LC inh = BoNT/F light chain protease inhibitors, primary screen, biochemical, flow cytometry, MLPCN library. Botulinum neurotoxin type F light chain protease (Clostridium botulinum). Multiplex microsphere protease cleavage assay. inhibition, % at 10 µM. 0.22% of 360,000 active; in the data active means inhibition above about 35%, passing the limit was not always enough; inconclusive means no clear call, values can overlap the other calls; further: plate controls were buffer without enzyme for full effect and enzyme alone for no effect
Autofluor counter = compound fluorescence in toxin protease inhibitor counterscreen. 3.1% of 360,000 active. fluorescence intensity (test concentration not listed). compound autofluorescence counterscreen, microsphere flow cytometry; active compounds read high. AID 624483; in the data active means fluorescence intensity above about 16000; inconclusive means no clear call, values can overlap the other calls
BoNT A protease = BoNT/A light chain protease inhibitors, primary screen, biochemical, flow cytometry, MLPCN library. Botulinum neurotoxin type A light chain protease (Clostridium botulinum A str. ATCC 3502). multiplex microsphere protease substrate cleavage. inhibition, % at 10 µM. 0.17% of 360,000 active. AID 588499, 2011; further: plate controls were buffer without enzyme for full effect and enzyme alone for no effect
MazEF act = activators of E. coli MazEF toxin-antitoxin RNase, primary screen, biochemical, fluorescence, uHTS; 0.32% of 350,000 active; FAM/BHQ RNA-DNA oligo cleavage fluorescence, 5 h; activation, % at 20 µM; in the data active means activation above about 50%
Anthrax LF prot = Bacillus anthracis LF protease inhibitors, primary screen, biochemical, multiplex microsphere, MLPCN library | Lethal factor (Bacillus anthracis), P15917 | multiplex microsphere protease cleavage assay | inhibition, % at 10 µM | 0.12% of 360,000 active; further: plate controls were buffer without enzyme for full effect and enzyme alone for no effect
Target sequence (P15917 whole entry, looked up): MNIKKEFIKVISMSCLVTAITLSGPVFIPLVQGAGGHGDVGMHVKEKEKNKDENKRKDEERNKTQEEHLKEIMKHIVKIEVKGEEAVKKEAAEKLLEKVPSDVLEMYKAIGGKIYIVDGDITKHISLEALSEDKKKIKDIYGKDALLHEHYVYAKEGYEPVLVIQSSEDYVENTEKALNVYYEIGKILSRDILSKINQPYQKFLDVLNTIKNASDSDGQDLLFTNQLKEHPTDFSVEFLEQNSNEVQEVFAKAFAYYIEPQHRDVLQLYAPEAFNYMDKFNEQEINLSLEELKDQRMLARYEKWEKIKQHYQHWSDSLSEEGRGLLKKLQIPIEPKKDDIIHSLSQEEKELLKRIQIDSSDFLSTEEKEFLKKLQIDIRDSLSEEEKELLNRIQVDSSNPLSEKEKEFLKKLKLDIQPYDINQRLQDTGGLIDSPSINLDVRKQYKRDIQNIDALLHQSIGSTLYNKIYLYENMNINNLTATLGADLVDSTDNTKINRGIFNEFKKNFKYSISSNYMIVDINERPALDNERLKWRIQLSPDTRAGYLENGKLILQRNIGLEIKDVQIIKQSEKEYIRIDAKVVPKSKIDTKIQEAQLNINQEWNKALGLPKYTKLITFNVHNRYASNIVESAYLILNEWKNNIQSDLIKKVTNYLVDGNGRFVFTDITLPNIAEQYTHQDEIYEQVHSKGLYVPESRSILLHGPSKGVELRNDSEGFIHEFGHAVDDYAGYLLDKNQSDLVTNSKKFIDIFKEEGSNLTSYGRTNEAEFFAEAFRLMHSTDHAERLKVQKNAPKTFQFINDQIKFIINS
Numbers without * were called inactive; ? = inconclusive; · = not tested or not shown. Rows were chosen to be rich in hits. Some 3.7% of all compounds tested hit in one or more screens of this group. Unless noted, no stated cut-off is given here; in the data, active means inhibition above about 30%; inconclusive means no clear call, values can overlap the other calls; inactive means below that.

SMILES | BoNT-F LC inh | Autofluor counter | BoNT A protease | MazEF act | Anthrax LF prot
O=C(CCC(=O)OCc1ccc(C(=O)Oc2ccc(Cl)cc2)cc1)Nc1ccccc1 | -12 | 2169 | 0 | -7 | -2
Cc1ccc(OCC(=O)Nc2cccc(-c3nnc(-c4ccccc4)o3)c2)c(C)c1 | 3 | 21189* | ? | -1 | -3
CCC(=NCCO)c1c(O)n(-c2ccccc2)c(=O)[nH]c1=O | 1 | 2882 | 1 | 0 | 9
CCNS(=O)(=O)c1ccc2c(c1)n(C)c(=O)n2C | 2 | 22262* | 4 | 7 | 1
COc1cc2cc(CCO)oc(=O)c2cc1OC | 1 | 2929 | 0 | 5 | -1
CCn1c(CSc2nc3ccccc3[nH]2)n[nH]c1=S | 2 | 23009* | 2 | 0 | -1
COc1cc(CNCC(C)C)c(Br)cc1OCC(=O)NCc1ccccc1 | -8 | 16297* | 0 | 6 | -5
CCn1c(SCc2nc3ccccc3[nH]2)nnc1-c1cccnc1 | -5 | 24875* | ? | -4 | -4
CC(C)C[C@H]1CN([C@@H](Cc2ccccc2)CN2CCC[C@H]2CN2C(=O)C(=O)NC[C@@H]2Cc2ccc(O)cc2)C(=O)C(=O)N1CCc1ccccc1 | 2 | 4326 | -1 | · | 6
Cc1cc(C)c(S(=O)(=O)Nc2ncn[nH]2)cc1C | -2 | 4614 | -1 | -1 | 2
Cc1ccc(S(=O)(=O)N(C)C[C@@H]2Oc3ccc(NC(=O)Cn4cnnn4)cc3C(=O)N([C@@H](C)CO)C[C@H]2C)cc1 | -8 | 5337 | 0 | -5 | 0
CCCCCCCCCS(=O)(=O)N/N=C/c1cccc([N+](=O)[O-])c1 | 1 | 19668* | 3 | 2 | -2
COc1ccc(-c2nnc(CSc3nnc(-c4ccncc4)n3C3CCCCC3)o2)cc1OC | -1 | 19681* | ? | -6 | 0
Cc1sc(-c2ccccn2)nc1OC(=O)c1ccc(F)cc1F | 9 | 3596 | 2 | 2 | -1
CCOc1ccc(C(=S)NC2CCCCC2)cc1 | 2 | 20072* | ? | -9 | -4
Cn1cccc1Cc1nnc(SCC(=O)Nc2nccs2)n1CCc1ccccc1 | 3 | 5881 | -1 | 9 | -8
Cc1cc(C)c(OCC(=O)OCC(=O)NCC2CCCCC2)c(C)c1 | 4 | 6135 | 0 | 0 | -1
O=C(CSc1ccc2nnc(-c3ccccc3)n2n1)NCc1ccco1 | -1 | 20999* | ? | 8 | -6
CCOC(=O)c1cnc(-n2nc(C)cc2C)nc1Nc1ccc(C)cc1 | -6 | ? | ? | 10 | -12
O=C(NCc1cc(Cl)cc(Cl)c1)c1ccc2nc(COCCO)[nH]c2c1 | -7 | 3763 | 0 | · | -2
CCC1OC(C)Cc2[nH][nH]c(=O)c21 (configuration not stated) | 8 | 5305 | 1 | · | -1
CCOP(=O)(OCC)c1nc(-c2cccc3ccccc23)oc1NCc1ccc(OC)cc1 | -11 | 5422 | -2 | 2 | -4
COc1ccc(/C=C/C(=O)c2ccncc2)c2ccccc12 | 6 | 2665 | 45* | -5 | 21
Cc1ccc(-c2nc3sc(C#N)c(N)n3c(=O)c2C#N)cc1 | 5 | 5000 | 0 | 733* | -4
CCn1c(SCC(=O)Nc2ccccc2C(=O)OC)nnc1-c1ccc(N)cc1 | -2 | 23878* | 0 | -2 | 1
SMILES | BoNT-F LC inh | Autofluor counter | BoNT A protease | MazEF act | Anthrax LF prot
COc1ccc(-c2csc(N(CCc3ccc(OC)c(OC)c3)C(=O)COc3ccccc3)n2)cc1 | -2 | 19913* | ? | -4 | -2
CC(=O)Nc1cc2c(cc1C(=O)C(C)C)OCCO2 | 5 | 3774 | -1 | 5 | -3
CCN1CCN(C(C(=O)NC2CCCCC2)c2ccnc3ccccc23)CC1 (configuration not stated) | -2 | 5644 | 0 | · | -2
Brc1cnc(N2CCCC2)nc1N1CCOCC1 | 0 | 21599* | ? | -5 | 0
COC(=O)c1c(C)oc2ccc(N(C(C)=O)S(=O)(=O)c3ccccc3)cc12 | 3 | 4204 | 2 | 6 | -3
N#Cc1ccc(NC(=O)N2CCC(c3nc4c(nnn4Cc4cccc(Cl)c4)c(=O)[nH]3)CC2)cc1 | -4 | 20736* | 0 | 2 | -1
CN(C)C=Nc1c(Br)cc(Br)c2nonc12 | ? | 10842 | 71* | 228* | 6
CC1(c2ccc(F)cc2)OC(=O)c2c1ccc1ccccc21 (configuration not stated) | -1 | 3642 | 0 | 4 | 3
CCCNS(=O)(=O)c1ccc2c(c1)n(C)c(=O)n2C | 4 | 4741 | 1 | 1 | -3
O=C(Nc1ccc2c(c1)OCO2)c1ccc(Cl)s1 | -10 | 16810* | -2 | -13 | -4
CCOC(=O)c1cnc(-n2nc(C)cc2C)nc1Nc1cccc(C(=O)O)c1 | 3 | 21795* | 1 | 0 | 1
Nc1nncn1C(=O)CCc1ccccc1 | -4 | 22172* | ? | -1 | -1
CC(C)Nc1nc(NC(C)C)nc(Oc2ccc(=O)n(C)n2)n1 | -1 | 4206 | 0 | 2 | -2
CC1CCc2c(sc(NC(=O)C(=O)NCc3ccco3)c2C#N)C1 (configuration not stated) | 10 | 20783* | ? | -25 | -10
CSc1cccc(N2CC(C(=O)Nc3ccccc3N3CCCC3)CC2=O)c1 (configuration not stated) | -10 | 5612 | -1 | 6 | -2
CSc1nc2ccccc2n1C(=O)Oc1ccccc1 | 6 | 20058* | 2 | 2 | 1
O=C(OCc1cn([C@H]2CN(CC3CCCCC3)[C@@H](c3ccccc3)C[C@@H]2O)nn1)c1ccccc1 | 4 | 3752 | 0 | 7 | 6
O=C(NCc1ccncc1)c1ccc(Br)cc1 | 1 | 22240* | 1 | 6 | -1
CCOc1ccc(CCN2C(=S)N([C@@H](CC(C)C)CN3CCC[C@@H]3CN3C(=S)NC[C@@H]3Cc3ccccc3)C[C@@H]2Cc2ccc(O)cc2)cc1 | -6 | 7085 | 0 | · | 4
COCCNC(=O)c1cc(-c2cccs2)on1 | -5 | 5329 | 0 | 2 | -4
COC(=O)c1ccc(CSc2nc3ccccc3c(=O)n2N)cc1 | 6 | 3354 | 1 | 4 | -6
CCCCOc1ccc(C(=O)NCC2(c3ccccc3)CCOCC2)cc1 | 2 | 22415* | ? | -8 | 0
CCC(=NCCCN1CCOCC1)c1c(O)n(Cc2ccccc2)c(=O)[nH]c1=O | 2 | 19516* | 1 | -2 | 2
COC(=O)c1nc(NC(=O)c2ccc(Br)cc2)n[nH]1 | -8 | 2334 | 0 | -4 | 1
COC(=O)c1ccccc1NC(=O)COC(=O)CSCC(=O)N1CCOCC1 | -5 | 23481* | -2 | 2 | -4
Cc1oc(-c2cccc(Cl)c2)nc1CN1CCC(C(=O)NCc2cccnc2)CC1 | -2 | 22980* | 1 | 5 | -6
COc1cccc(CNn2cnnc2)c1OCc1ccc(F)cc1 | -4 | 9146 | 0 | 8 | 5
Cc1ccc(C(=O)Oc2cc(N)n(S(=O)(=O)c3ccc(F)cc3)n2)cc1 | 1 | 6008 | 1 | 68* | -1
COc1cc2[nH]c(=O)n(Cc3ccc(C(=O)NC4CCCC4)cc3)c(=O)c2cc1OC | 11 | 3343 | 0 | 88* | 0
CC12CC3CC(C)(C1)CC(C(=O)NCc1cccnc1)(C3)C2 | · | · | · | -24 | ·
